These results are taken from paper PMC5540273 (PLoS ONE, 2017).

One assay has as its system T1, LZK.
T1 construct: gene MAP3K13

A further assay relates to T2, MEK1.
T2 construct: gene MAP2K1

For the next assay, the system named is T3, MLCK.
T3 construct: gene MYLK3
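Also: kd values determined as follow-up on hits from a single-replicate KINOMEscan panel screen.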

In the assay with LZK, `Fc1cccc(COc2ccc(Nc3ncnc4sc(-c5ccc[nH]5)cc34)cc2Cl)c1` [GW707818] came in with an equilibrium dissociation constant (Kd) greater than 10 µM.

In turn, `O=C(NCCCN1CCCC1=O)c1cnc(NCc2cc(Cl)ccc2Cl)nc1NC1CCNCC1` showed a Kd in the assay with MAK greater than 10 µM.

With `c1ccc(-c2ccc3c(-c4ccnc(Nc5ccc6c(c5)OCCO6)n4)cnn3n2)cc1` [GW818941], the Kd in the assay on MAK and in the assay on MET was greater than 10 µM in each case.

In the assay on MAPKAPK2, `Cn1cc(-c2ccc3c(c2)CCN3C(=O)Cc2cccc(C(F)(F)F)c2)c2c(N)ncnc21` [GSK2606414] showed a Kd greater than 10 µM.

In the assay with MARK3, `CCn1c(-c2ccncc2)nc2cnccc21` [SB-735216] gave a Kd greater than 10 µM.

In turn, `CC(C)(C)OC(=O)NC1CCCN(c2cc(-c3ccc4c(N)n[nH]c4c3)nc(N)n2)C1` (stereo not shown) [GSK2286096] had an equilibrium dissociation constant (Kd) with MEK1 greater than 10 µM.

`C[C@H]1CC[C@@H](C(=O)Nc2ccccc2)CN1c1cc(-c2ccc3c(N)n[nH]c3c2)nc(N)n1` [GSK2283293] returned a Kd with MET greater than 10 µM.

Compound `CSc1ccc(NC2=C(c3ccccc3Cl)C(=O)NC2=O)cc1` [SB-342411] gave a Kd in the assay on MKNK1 greater than 10 µM.

With `Nc1n[nH]c2nnc(-c3ccccc3)cc12` [SB-517389], in the assay on MLCK, the Kd was greater than 10 µM.
